Laboratory results: the antibiotic and cytotoxicity screens of Wong et al. (2023)
The whole screen tested about 39,000 compounds, of which about 3,300 (8.5%) were called active. The sample holds actives, similar compounds and a random draw of the others, so the mix is not that of the screen.

These compounds were tested on HepG2 (assay: cytotoxicity call (relative viability < 0.9)). Conditions: 10 µM.

Row | SMILES | cytotoxicity call
1 | C[C@H](CO)N1C[C@H](C)[C@@H](CN(C)Cc2ccc(Cl)c(Cl)c2)Oc2ccc(NC(=O)Cc3cn(C)c4ccccc34)cc2CC1=O | inactive
2 | C[C@H](CO)N1C[C@H](C)[C@@H](CN(C)C(=O)Nc2cccc3ccccc23)Oc2ccc(NC(=O)Nc3ccc(C(F)(F)F)cc3)cc2C1=O | inactive
3 | COc1ccc(NC(=O)Nc2ccc3c(c2)C(=O)N([C@H](C)CO)C[C@H](C)[C@@H](CN(C)S(=O)(=O)c2ccc(F)cc2)OCCCC[C@@H](C)O3)cc1 | inactive
4 | C[C@@H]1CN([C@H](C)CO)C(=O)c2cc(NC(=O)Nc3ccccc3)ccc2O[C@@H]1CN(C)Cc1ccc(Oc2ccccc2)cc1 | active
5 | COc1ccc(NC(=O)Nc2ccc3c(c2)C(=O)N([C@H](C)CO)C[C@H](C)[C@@H](CN(C)Cc2ccc(C(F)(F)F)cc2)O3)cc1 | inactive
6 | C#Cc1ccc([C@@H]2C=C(C(=O)N3CCN(Cc4ccc5c(c4)OCO5)CC3)O[C@H](OCC)[C@H]2CCCO)cc1 | inactive
7 | COc1ccc(S(=O)(=O)N(C)C[C@@H]2Oc3c(NC(=O)c4ccncc4)cccc3C(=O)N([C@H](C)CO)C[C@H]2C)cc1 | inactive
8 | CCOc1ccc(C(=O)Nc2ccc(S(=O)(=O)N3CCCC[C@@H]3c3cccnc3)cc2)cc1OCC | inactive
9 | C[C@@H]1CN([C@H](C)CO)C(=O)c2cc(NC(=O)Nc3ccc4c(c3)OCO4)ccc2O[C@@H](C)CCCCO[C@@H]1CN(C)S(=O)(=O)c1ccc(F)cc1 | inactive
10 | C[C@H](CO)N1C[C@H](C)[C@@H](CN(C)C(=O)c2ccccn2)Oc2cc(Br)ccc2S1(=O)=O | inactive
11 | C[C@@H]1CN([C@@H](C)CO)C(=O)c2cc(NC(=O)Cc3cn(C)c4ccccc34)ccc2O[C@H]1CN(C)Cc1ccc(Cl)c(Cl)c1 | active
12 | Cc1ccc(S(=O)(=O)Nc2ccc3c(c2)C(=O)N([C@@H](C)CO)C[C@H](C)[C@@H](CN(C)C(=O)C2CCCCC2)OCCCC[C@H](C)O3)cc1 | inactive
13 | COc1ccc(NC(=O)Nc2ccc3c(c2)CC(=O)N([C@H](C)CO)C[C@@H](C)[C@@H](CN(C)Cc2ccc(Cl)c(Cl)c2)O3)cc1 | inactive
14 | C[C@H](NC(=O)C[C@@H]1C[C@@H]2c3cc(NC(=O)Nc4ccc(C(F)(F)F)cc4)ccc3O[C@@H]2[C@@H](CO)O1)c1ccccc1 | active
15 | S=C1NCN(Cc2ccncc2)CN1 | inactive
16 | COc1ccc(S(=O)(=O)Nc2ccc3c(c2)CC(=O)N([C@H](C)CO)C[C@@H](C)[C@H](CN(C)Cc2ccc(-c4ccccc4)cc2)O3)cc1 | active
17 | COc1ccc2c3c([nH]c2c1)[C@@H](CO)N(C[C@]13CCN(CC1)CC1CCCCC1)C(=O)Nc1c(noc1C)C | inactive
18 | O=C(C[C@H]1C[C@H]2c3cc(NC(=O)NC4CCCC4)ccc3O[C@H]2[C@H](CO)O1)NCc1ccc(-c2ccccc2)cc1 | inactive
